CtBP-E1A blk – qHTS Assay for Inhibitors of the CtBP/E1A Interaction. CtBP / adenovirus E1A interaction (AlphaScreen). AlphaScreen GST-E1A/His-CtBP binding, 1536-well; hits give low values. activity change, % (concentration not given with the values). actives 0.49% (n = 340,000); in the data active means activity change below about -65%; inconclusive means mostly about -30% to -63%; further: on the % scale 0 is the no-effect control and ±100 the full control effect
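Homogeneous bead-based format: GST-tagged E1A captured on glutathione donor beads, His-tagged CtBP on nickel acceptor beads; compounds precede bead addition by 2 h at 37 °C.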
HP1b chromo inh – HTS for Inhibitors of HP1-beta Chromodomain Interactions with Methylated Histone Tails | Chromobox protein homolog 1 (Homo sapiens), P83916 | AlphaScreen HP1-beta / biotin-H3K9me3 peptide binding | Potency, µM (titrated, usually from 114 µM), without a hit: at the highest dose activity change, negative = inhibition, usual class: inhibitors | actives 0.56% (n = 390,000); further: potency means the concentration at half of the fitted maximal effect; nearly all actives have a fitted effect of over 70% in size
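Compound inhibition of the preformed complex between 50 nM HP1-beta and 50 nM biotinylated H3K9me3 peptide was read by AlphaScreen. Buffer was PBS pH 7.4 with 0.01% Tween-20. Incubations ran 30 min at room temperature, with 10 ug/mL donor/acceptor beads.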
JMJD2A Tudor – qHTS Assay for Inhibitors of JMJD2A-Tudor Domain; AlphaScreen JMJD2A-Tudor / H3K4me3 peptide binding; Lysine-specific demethylase 4A (Homo sapiens), O75164; Potency, µM (doses to about 114 µM), inactives show at the highest dose activity change, negative = inhibition, actives largely listed as inhibitors; actives 4.4% (n = 390,000); further: potency means the concentration at half of the fitted maximal effect; on the % scale 0 is the no-effect control and ±100 the full control effect; nearly all actives have a fitted effect of over 50% in size
TDP1 inh – qHTS Assay for Inhibitors of Tyrosyl-DNA Phosphodiesterase (TDP1) | recombinant TDP1, AlphaScreen DNA substrate cleavage | Tyrosyl-DNA phosphodiesterase 1 (Homo sapiens), Q9NUW8 | AID 485290, 2010 | actives 0.28% (n = 350,000) | Potency, µM (doses to about 130 µM), inactives show at the top dose activity change, negative = inhibition, hits mostly inhibitors; further: potency means the concentration at half of the fitted maximal effect; on the % scale 0 is the no-effect control and ±100 the full control effect; nearly all actives have a fitted effect of over 40% in size
Target sequence (Q9NUW8 whole entry, looked up): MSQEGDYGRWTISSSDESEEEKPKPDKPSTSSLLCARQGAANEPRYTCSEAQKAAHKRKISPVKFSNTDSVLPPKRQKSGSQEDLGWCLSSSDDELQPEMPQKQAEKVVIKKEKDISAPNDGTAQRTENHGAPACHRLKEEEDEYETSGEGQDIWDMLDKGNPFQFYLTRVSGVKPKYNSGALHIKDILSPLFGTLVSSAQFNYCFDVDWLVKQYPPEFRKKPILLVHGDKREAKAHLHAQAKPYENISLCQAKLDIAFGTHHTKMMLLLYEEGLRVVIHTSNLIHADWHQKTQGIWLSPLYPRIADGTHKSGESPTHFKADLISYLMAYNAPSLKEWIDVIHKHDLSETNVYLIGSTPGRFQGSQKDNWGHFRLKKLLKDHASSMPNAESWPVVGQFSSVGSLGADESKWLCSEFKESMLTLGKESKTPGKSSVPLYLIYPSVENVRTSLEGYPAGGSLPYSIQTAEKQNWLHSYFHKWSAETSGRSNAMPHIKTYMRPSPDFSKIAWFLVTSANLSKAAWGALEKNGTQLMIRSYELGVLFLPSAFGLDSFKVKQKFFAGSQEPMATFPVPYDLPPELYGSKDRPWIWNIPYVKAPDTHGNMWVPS
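Enzyme-compound mixtures sat 15 min at room temperature, followed by a 5 min reaction with 15 nM final substrate and 10 min with AlphaScreen beads. Recombinant human Tdp1 was used at 1 nM final.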
BAZ2B inh – qHTS Assay for Inhibitors of BAZ2B; Potency, µM (series often up to 114 µM), inactives show at the highest dose activity change, negative = inhibition, usual class: inhibitors; actives 4.4% (n = 360,000); AlphaScreen BAZ2B-H3K14Ac peptide displacement; Bromodomain adjacent to zinc finger domain protein 2B (Homo sapiens), Q9UIF8; further: potency means the concentration at half of the fitted maximal effect; on the % scale 0 is the no-effect control and ±100 the full control effect; nearly all actives have a fitted effect of over 60% in size
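Complex of BAZ2B and biotin-H3K14Ac (50 nM apiece) forms over 30 min at RT, then faces library compounds up to 110 uM for another 30 min; AlphaScreen beads added, 20 min dark incubation, luminescence read.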
Six1-Eya2 blk – qHTS Assay for Inhibitors of the Six1/Eya2 Interaction; actives 0.56% (n = 360,000); activity change, % (concentration not given with the values); AlphaScreen GST-Six1/His-Eya2 binding, biochemical; hits give low values; AID 651725, 2012; in the data active means activity change below about -65%; inconclusive means mostly about -30% to -63%; further: on the % scale 0 is the no-effect control and ±100 the full control effect
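AlphaScreen with GST-Six1 and His-Eya2 (5X mix: 250 nM and 500 nM), glutathione donor and nickel acceptor beads; buffer 50 mM Tris pH 8.0, 300 mM NaCl, 1 mM TCEP; 1 h at 37 C in the dark.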
Starred values were filed as active, the others as inactive; [ ] = another dose, or the depositor's remark. In the library only some 5.3% were active in any assay of this set; here they are far more common. Unless noted, the call rests on the fitted dose curve; in most records, active means well fitted inhibition curve with a large enough effect; inconclusive means small, poorly fitted or top-dose-only effect; inactive means no such curve, though single readings can be large or run the other way.

Screening COC(=O)CSc1nc2sc3c(c2c(=O)n1-c1ccc(C)cc1)CC(C(C)C)OC3 (stereo not drawn) returned HP1b chromo inh 6.1%, JMJD2A Tudor -12.8% and BAZ2B inh 2.2%.
`Cc1ccc(SCC(c2ccccc2)N2CCN(CCc3ccccc3)CCC2=O)cc1` (stereo not drawn) gave HP1b chromo inh 5.3%, JMJD2A Tudor inconclusive and TDP1 inh 15.0%.
Screening NC[C@@H]1O[C@@H](O[C@H]2[C@H](O)[C@H](O[C@@H]3O[C@H](CO)[C@@H](O)[C@H](N)[C@@H]3O)[C@@H](N)C[C@H]2N)[C@H](N)C[C@@H]1O returned TDP1 inh 15.9%[21 µM].
COc1ccccc1N1CCN(CCCOc2ccc(F)cc2)CC1 was read as CtBP-E1A blk -2.5, HP1b chromo inh inconclusive, JMJD2A Tudor 2.24µM*, TDP1 inh -5.1%, BAZ2B inh inconclusive and Six1-Eya2 blk -8.6.
Screening O=C(CSc1nc(-c2ccccc2)[nH]c1-c1ccccc1)Nc1ccc2c(c1)OCO2 returned HP1b chromo inh inconclusive, JMJD2A Tudor inconclusive, TDP1 inh 10.0% and BAZ2B inh 56.2µM*.
`Cc1nnc(Sc2cc(NCCCO)c([N+](=O)[O-])c3nonc23)s1` gave CtBP-E1A blk -19.9, HP1b chromo inh 12.6µM*, JMJD2A Tudor 28.2µM*, TDP1 inh -5.1%, BAZ2B inh -24.6% and Six1-Eya2 blk inconclusive.
`CCOc1cc(NC(=O)c2ccccn2)c(OCC)cc1NC(=O)c1ccccc1` gave CtBP-E1A blk 12.9, HP1b chromo inh 55.3%, JMJD2A Tudor 0.7%, TDP1 inh 1.2%, BAZ2B inh -0.8% and Six1-Eya2 blk -4.6.
`COc1cc(/C=C2\SC(=S)N(NC(=O)c3cccc(O)c3)C2=O)ccc1O` gave CtBP-E1A blk inconclusive, HP1b chromo inh 44.7µM*, JMJD2A Tudor inconclusive, BAZ2B inh 35.5µM* and Six1-Eya2 blk inconclusive.
Screening Cc1ccc(C2c3c(oc4ccccc4c3=O)C(=O)N2c2ccc(C)cn2)cc1 (stereo not drawn) returned HP1b chromo inh 14.7%, JMJD2A Tudor -13.7%, TDP1 inh 3.2% and BAZ2B inh -1.8%.
O=C(O)c1ccccc1CC(CCc1ccccc1)C(=O)O (stereo not drawn) was read as CtBP-E1A blk 6.2, HP1b chromo inh -9.4%[57 µM], JMJD2A Tudor 10µM* and Six1-Eya2 blk 7.6.
Screening CCN(CC)c1ccc(NC(=O)C2=CC=CN3CCS(=O)(=O)N=C23)cc1 returned HP1b chromo inh -23.4%, JMJD2A Tudor inconclusive, TDP1 inh 8.6%, BAZ2B inh 44.7µM* and Six1-Eya2 blk -22.4.
Screening CCCCCc1cc(=O)oc2c(C(CCN3CCCCC3)c3cc(OC)c(OC)c(OC)c3)c(OC)cc(OC)c12 (stereo not drawn) returned HP1b chromo inh 3.9%, JMJD2A Tudor inconclusive, TDP1 inh 1.2%, BAZ2B inh -22.0% and Six1-Eya2 blk -10.5.
`Cc1[nH]n(-c2ccccc2)c(=O)c1C(c1ccccc1C(=O)O)c1c(C)[nH]n(-c2ccccc2)c1=O` gave CtBP-E1A blk 11.0, HP1b chromo inh 34.2%, JMJD2A Tudor -9.5%, TDP1 inh 0.0%, BAZ2B inh -28.7% and Six1-Eya2 blk 2.5.
Screening CC1CCN(CC(=O)Nc2ccc(N3CCCCCC3)cc2)CC1 returned CtBP-E1A blk inconclusive, HP1b chromo inh 22.4µM*, JMJD2A Tudor 20µM*, TDP1 inh 11.9%, BAZ2B inh 20µM* and Six1-Eya2 blk inconclusive.
For CCC(C)NCCOc1cccc(Br)c1 (stereo not drawn) the results were CtBP-E1A blk -0.7, HP1b chromo inh inconclusive, JMJD2A Tudor 4.47µM*, TDP1 inh -8.2%, BAZ2B inh -25.9% and Six1-Eya2 blk 7.3.
`CCOc1cc(C(=O)CCC(=O)OCC(=O)Nc2ccc(F)cc2)ccc1O` gave CtBP-E1A blk 1.9, HP1b chromo inh 22.2%, JMJD2A Tudor -11.0%, BAZ2B inh 15.1% and Six1-Eya2 blk 2.7.
Screening COc1ccccc1C1OC(=O)CC1C(=O)OC[C@@H]1CCCN2CCCCC12 (stereo partly drawn) returned TDP1 inh 8.1%.
Screening c1ccc(-c2ccccc2OCCOCCN2CCCCC2)cc1 returned CtBP-E1A blk -3.6, HP1b chromo inh inconclusive, JMJD2A Tudor 3.16µM*, TDP1 inh 5.5%, BAZ2B inh -14.8% and Six1-Eya2 blk 3.2.
`O=C(Cn1c(=O)oc2cc(S(=O)(=O)N3CCCCCC3)ccc21)NCc1ccccc1Cl` gave HP1b chromo inh -1.3%, JMJD2A Tudor -21.2%, TDP1 inh 1.9% and BAZ2B inh -12.5%.
For Cc1cc(/C=N/n2cnnc2)c(C)n1-c1ccc(Cl)cc1 the results were CtBP-E1A blk -4.0, HP1b chromo inh -8.6%, JMJD2A Tudor -29.8%, TDP1 inh 2.4%, BAZ2B inh -38.9% and Six1-Eya2 blk -3.1.
CC1=C(C(=O)OC(C)C)C(c2ccc(Cl)cc2)n2c(sc(=Cc3ccc(OCC(=O)O)cc3)c2=O)=N1 (stereo not drawn) was read as CtBP-E1A blk -5.1 and Six1-Eya2 blk -15.8.
`COc1ccc(C(c2nnnn2C2CCCCC2)N2CCN(C)CC2)c(OC)c1` (stereo not drawn) gave CtBP-E1A blk 3.6, HP1b chromo inh 29.4%, JMJD2A Tudor -2.8%, TDP1 inh 8.3%, BAZ2B inh -10.1% and Six1-Eya2 blk -11.7.
O=c1[nH]c2ccc(S(=O)(=O)Nc3cc(Cl)ccc3O)cc2o1 was read as HP1b chromo inh -4.4%, JMJD2A Tudor inconclusive and BAZ2B inh 39.8µM*.
For C/C(N)=C(/C#N)C(=O)CSc1ncnc2ccccc12 the results were CtBP-E1A blk -7.4, HP1b chromo inh -5.5%, JMJD2A Tudor inconclusive, TDP1 inh -2.1%, BAZ2B inh 7.0% and Six1-Eya2 blk -1.6.
`Cc1ccc(N/N=C(\C#N)C(=O)c2ccsc2)cc1` gave HP1b chromo inh -17.4%, JMJD2A Tudor 35.5µM*, TDP1 inh 8.9%, BAZ2B inh inconclusive and Six1-Eya2 blk -2.0.
For CN(C)c1ccc(N=c2sc3ccccc3n2C)cc1 the results were CtBP-E1A blk 44.1, HP1b chromo inh 10µM*, JMJD2A Tudor 10µM*, TDP1 inh 14.6%, BAZ2B inh 7.94µM* and Six1-Eya2 blk -84.2*.
`NC(=S)N/N=C/c1ncc(C(F)(F)F)cc1Cl` gave CtBP-E1A blk -85.0*, HP1b chromo inh 41.7%, JMJD2A Tudor inconclusive, TDP1 inh 6.8%, BAZ2B inh 50.1µM* and Six1-Eya2 blk -84.8*.
Screening COc1ccc(C(=O)Oc2ccc(/C=N/Nc3ccc(Cl)c(C(=O)O)c3)cc2OC)cc1 returned CtBP-E1A blk -12.9, HP1b chromo inh -10.5%, JMJD2A Tudor inconclusive, TDP1 inh 6.9%, BAZ2B inh 50.1µM* and Six1-Eya2 blk -8.4.

Screens deposited in PubChem by National Center for Advancing Translational Sciences (NCATS).
